Pf Dd2 inh: Plasmodium falciparum Dd2 growth inhibition | P. falciparum Dd2 growth, SYBR Green, 72 h | Potency, µM (highest dose often 28.9 µM), for the others: at the top dose activity, negative = inhibition, hits mostly inhibitors | 4.3% of 120,000 active; active = well fitted inhibition curve with a large enough effect;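 note: plate controls were DMSO vehicle for no effect and reference drug for full effect; nearly all actives have a fitted effect of over 65% in size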
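Readout: SYBR Green fluorescence, 485 nm excitation, 535 nm emission, after ~16 h lysis at 37C. Before that, Dd2-infected red cells (2.5% hematocrit) grew 72 h with compound, 29 uM top final concentration.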
The depositor's hits bear a star; i = inactive; [ ] = dose if it differs, or a comment. This excerpt belongs to a sample that is enriched for hits. Potency is the fitted concentration of half-maximal effect.

SMILES	Pf Dd2 inh
O=c1c2nc(N3CCC(c4ccccc4)CC3)ccc2ncn1C1CC1	-12%[44.1 µM]
COCC(=O)N1CCCC(C(=O)NCc2nncn2C2CCCCC2)C1 (stereo not given)	-20%
Cc1ncoc1C(=O)N1CCCC(c2nc(-c3cccnc3)no2)CCNC(=O)CC1 (stereo not given)	-12%
CCOc1ccc(C(=O)Nc2ccc(-n3nncc3-c3ccc(OC)cc3)cc2)cc1	92%
COc1ccc2c(c1)OCC(C(=O)NCc1nnnn1-c1ccccc1)C2 (stereo not given)	8%
C[S+](=O)([O-])N1Cc2ccccc2CC2(CCN(CC3CCNC3)CC2)C1 (stereo not given)	16%
CCn1nccc1C(=O)N1CCC(N2C[C@H](O)C[C@H]2C(=O)NC2CCCCC2)CC1	-17%
COC(=O)c1ccc(OCC2c3cc(OC)c(OC)cc3CCN2C(=O)Cc2ccc(OC)c(OC)c2)cc1 (stereo not given)	11µM*
O=C(NCc1ccnc2[nH]ccc12)c1ccc(C(F)(F)F)cc1	1%[44.1 µM]
CCc1nc(CCNC(=O)CC2COCCN2S(=O)(=O)C2CC2)no1 (stereo not given)	2%
O=C(c1nnn2c1COC(c1ccccc1)C2)N1CCN(C(=O)c2cccc3[nH]ccc23)CC1 (stereo not given)	-9%
Cn1cnc(S(=O)(=O)N2CCC(c3nc(C4CC4)no3)C2)c1 (stereo not given)	-20%
COc1cccc(CC(=O)NCc2nnc3cc(-c4nc(C5CC5)no4)ccn23)c1	6.3µM*
CCCc1nc(C(=O)NC(C)c2cnn(-c3ccccc3)c2C)cs1 (stereo not given)	-23%
CN1CC(=O)N(c2ccc([N+](=O)[O-])cc2)Cc2c1ncnc2N1CCOCC1	-9%
O=C(NC1CCCc2c1cnn2-c1ccc(F)cc1F)c1ccsc1 (stereo not given)	-17%
Cc1[nH]nc(CCC(=O)N2CC[C@H](N3CCOCC3)[C@H](CCC(=O)O)C2)c1C	29%
CC(=O)N1CCN(C(=O)N2CC3CC(C2)[C@H]2CCCC(=O)N2C3)CC1 (stereo not given in full)	21%
Cc1ccc(CN(Cc2ccco2)C(=O)COc2ccccc2C)cc1	i
CCOC(=O)C1(Cc2ccccc2C(F)(F)F)CCN(Cc2ccccn2)CC1	6.3µM*
CCOc1ccc2c(n1)CCN(C(=O)Cc1cccc(C)c1)C2	10µM*
O=C(NC1CCN(Cc2ccccc2)CC1)c1ccc(Cn2c(=O)c3ccccc3n(Cc3ccc(F)cc3)c2=O)cc1	10µM*
Cc1ccc(NC(=O)/C(C#N)=C\c2ccc(Cl)cc2Cl)cc1C	8%
Nc1c(C(=O)Nc2ccc(OC(F)(F)F)cc2)sc2nc3c(cc12)N1CCC3CC1	11µM*
CCOc1cc(C(=O)Nc2ccc3nc(Nc4cccc(Cl)c4)cc(C)c3c2)cc(OCC)c1OCC	2µM*
SMILES	Pf Dd2 inh
O=C(O)CCC(=O)N1CCN2C(=O)N(Cc3ccccc3)C[C@H]2C1	18%[44.1 µM]
Cn1nc(C(=O)N2CCN(c3ccccc3F)CC2)c2c1-c1ccccc1SC2	15%
CC(C)c1noc(-c2cn(C3CCN(C(=O)c4ccco4)CC3)nn2)n1	i
O=C(Cc1ccsc1)N1CC(Oc2ccccc2-c2nc(-c3ccccc3)no2)C1	13µM*
O=C(NCCCc1ccccc1)C1CN(Cc2ccccc2)C(=O)N1 (stereo not given)	7%[44.1 µM]
Cc1cc(N2CCC(NC(=O)c3ccc4nc[nH]c4c3)C2=O)ccc1F (stereo not given)	-12%
COc1ccc(N2CCN(C(=O)CCc3c(C)nc4cc(-c5ccc(Cl)cc5)nn4c3C)CC2)cc1	i
O=C1c2cc(N3CCOCC3)nc(-c3cccc(CO)c3)c2CN1Cc1ccccc1	i
COc1ccc(CN2C[C@H]3CN(Cc4ncc[nH]4)CCN3C2=O)cc1	-15%[44.1 µM]
COCc1noc([C@@H]2CC(F)(F)CN2)n1	-16%
CCc1noc(-c2cccn3c(CNC(=O)c4cccnc4)nnc23)n1	i
COc1ccc(C[C@H](NC(=O)C2=C[C@@H](NC(=O)c3ccccc3Br)[C@@H](O)[C@H](O)C2)C(N)=O)cc1	-15%
Cc1cc(NC(=O)CN2C(=O)c3cccnc3Sc3ccccc32)ccc1Br	11µM*
Cc1cnc(-c2ccccc2)n1CCNC(=O)c1cn(C)cn1	-2%
CN(CC1(C)CCOCC1)C(=O)c1ccccc1Cl	-2%
CCN(CC)CCCNc1sc(S(=O)(=O)c2ccccc2)nc1S(=O)(=O)c1ccc(Cl)cc1	5.6µM*
O=C(NC[C@H]1O[C@@H](CO)[C@@H](O)[C@H]1N1CCOCC1)c1ccc(F)c(Cl)c1	-15%[44.1 µM]
N#Cc1ccc(C(=O)N2CCOC[C@H](Oc3ccc(C(F)(F)F)cc3)C2)cc1	i
CCNC(=O)N1CCC(c2noc(-c3ccncc3)n2)C1 (stereo not given)	15%[5.79 µM]
CSc1ccc(-c2nc(CN3CCOCC(CN(C)C)C3)c(C)o2)cc1 (stereo not given)	-30%
Cc1c(CNCCCc2ccccc2)c(C(=O)O)c(C)n1Cc1ccc(Cl)cc1	8.9µM*
Cc1ccc(CCNC(=O)C2CCCN(c3nnc(C)c4c(C)n(-c5ccccc5)nc34)C2)cc1 (stereo not given)	53%[5.79 µM]
CC(C)C[C@@H]1N[C@H](C(=O)O)Cc2cn(CC3CCC3)c3cccc1c23	i
Cn1cc(-c2cc(-c3ccncc3)c3cncn3c2)cn1	i
Cc1ccc(NC(=O)c2cn(-c3ccccc3)nc2-c2ccccc2)cc1	-28%
SMILES	Pf Dd2 inh
COc1ccc(C(=O)NC2CCCN(c3cc(-c4ccccc4)[nH]n3)C2)cc1 (stereo not given)	-23%
COc1cc(NC(=O)O[C@@H]2CC[C@]3(C)C(CC[C@@H](O)[C@H]3CC(=O)N3CCCC3)[C@]2(C)CO)cc(OC)c1 (stereo not given in full)	-14%
CN(Cc1ccc2nsnc2c1)C(=O)c1ccc(N2CCCC2=O)cc1	13%
COc1ccc(CN2Cc3cc(NC(=O)c4ccc([N+](=O)[O-])cc4)ccc3OC(C)C2=O)c(OC)c1 (stereo not given)	10µM*
COc1cccc(Nc2ccc3c(n2)C(C)(C(=O)NCCc2ccccn2)CN(C)C3)c1 (stereo not given)	3.2µM*
O=C(c1ncccc1F)N1CCCn2ccnc2C1c1ccccc1 (stereo not given)	15%
CC1=NOC2(CCN(Cc3ccc(N(C)C)cc3)C2)C1 (stereo not given)	i
CCOc1ccc(NC(=O)NCCCN2CCN(c3ccc(F)cc3)CC2)cc1	i
CCCN1C(=O)c2[nH]nc(-c3ccc(F)cc3)c2C1c1ccccn1 (stereo not given)	-15%
CCNCc1ccc(-c2ccc(F)cc2)o1	i
CCCC(=O)Nc1cc(C)c(O)c(-c2nc3ncccc3o2)c1	11%
CC(C)CN1CCc2[nH]cnc2C12CCN(C(=O)CN1CCOC1=O)CC2	-8%
OCCn1cnc2cc(-c3n[nH]c(C4CCOC4)n3)ccc21 (stereo not given)	-20%
CS(=O)(=O)CC[C@H](NC(=O)C1=C[C@@H](NC(=O)Nc2ccc(F)cc2F)[C@@H](O)[C@H](O)C1)C(N)=O	-10%
O=C(NCC1CCCCC1)c1ccc2c(c1)N(S(=O)(=O)c1ccccc1)CC2	4.5µM*
COc1ccc(-c2cc(-c3cccc(O)c3)cn3cncc23)cc1	1.3µM*
Cc1cccc(CC(=O)N2CCCC(c3nnnn3C)C2)c1 (stereo not given)	26%

Compound activity: PubChem, National Center for Advancing Translational Sciences (NCATS)
